Drawing on PubChem BioAssay AID504397 (Broad Institute, 2011), this text covers outcome for one compound.

Structures are written as SMILES. Results with a measured potency or affinity are listed apart. Calls of active or inactive are those of the source. No rule for the calls is given here.

This assay in a line: toxicity toward cultured mammalian cells – cell-based, plate reader, cherry-pick samples, cytotoxicity control, dose response (AID 504397).

Take `CCOC(=O)[C@@H]1[C@H]2COc3ccc(Br)cc3[C@@H]2N2C(=O)N(c3cccc(C)c3)C(=O)[C@]12C`: the outcome was inactive.
